Compound activity deposited in PubChem by several laboratories.
This is a sample that favours compounds with a hit; in the whole collection about 4.2% have one here.
hcDAF12 agonist: H. contortus DAF-12 activation, primary screen | activation, % at 6.8 µM | hit rate 1.4% among 370,000 | HEK293 hcDAF-12 lit1-tk-luc reporter, luminescence; 0% DMSO, 100% Δ7-dafachronic acid;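 active means activation above the mean of all tested compounds plus 3 SD, cut at about 5.5% in these data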;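 further: 100% = response to 3 µM Δ7-dafachronic acid high control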
ssDAF12 agonist: S. stercoralis DAF-12 activation, primary screen; HEK293 ssDAF-12/GRIP1 lit1-tk-luc reporter, luminescence; % of 3 µM dafachronic acid response; activation, % at 6.8 µM; hit rate 1% among 370,000; AID 652126;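 active means activation above the mean over all tested compounds plus 3 SD, cut at about 0.9% in these data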;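 further: 0% = DMSO-only wells and 100% = 3 µM delta7-dafachronic acid wells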
esBAF inh: inhibitors of esBAF chromatin remodeling in mouse ES cells; Bmi1-luciferase knock-in reporter, 24 h; 100% = twice the neutral-well signal; reporter increase, % at 12.5 µM; hit rate 2% among 350,000; in the data active means activation above about 40%; inconclusive means no clear call, values can overlap the other calls;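 further: 0% = median of the plate's neutral control wells and 100% = double that signal; a rise in the Bmi1 reporter signal indicates esBAF inhibition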
Wnt act: activators of Wnt/beta-catenin signaling; Wnt/beta-catenin reporter cell assay, activator, plate reader; activation, % at 9.35 µM; hit rate 1.2% among 300,000; AID 743398; in the data active means activation above about 30%, passing the limit was not always enough; inconclusive means no clear call, values can overlap the other calls;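 further: 0% = neutral control wells and 100% = positive control wells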
DAX1 StAR inh: blocks DAX1 repression of SF-1 activated StAR promoter. HEK293T StAR-luciferase reporter, SF-1/DAX-1 repression relief. inhibition, % at 6.8 µM. AID 652010. hit rate 1.1% among 370,000;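 active means inhibition above the mean over all tested compounds plus 3 SD, cut at about 3.6% in these data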;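 further: 0% = DAX-1 cells with DMSO and 100% = cells lacking DAX-1 with DMSO; higher inhibition means more luminescence from relief of DAX-1 repression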
hgDAF12 agonist: hgDAF-12 agonism, primary luciferase screen; HEK293 GAL4-hgDAF12 UAS-luciferase reporter, agonist luminescence; normalized to butyrate control; activation, % at 6.8 µM; hit rate 1.8% among 370,000; AID 687014;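 active means activation above a cutoff set at the mean of all screened compounds plus 3 SD, cut at about 10% in these data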;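 further: 0% = DMSO wells and 100% = sodium butyrate wells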
The depositor's hits bear a star; ? = inconclusive; . = not tested or not shown.

SMILES	hcDAF12 agonist	ssDAF12 agonist	esBAF inh	Wnt act	DAX1 StAR inh	hgDAF12 agonist
CCOC(=O)c1c(C)[nH]c(C(=O)COC(=O)c2ccncc2)c1C	-3	-1	5	-1	0	-3
COCc1cc(C)n(CC(=O)N/N=C/c2ccc(-c3ccc(Cl)c(C(=O)O)c3)o2)c(=O)c1C#N	1	0.9*	.	2	0	-1
COC(=O)c1cc(-c2ccc(OC)cc2)n[nH]1	0	-1	?	-2	0	11*
O=C(c1cc(Cl)ccc1F)N1CCCC(c2nc(-c3cccs3)no2)C1 (stereo unspecified)	-1	-1	.	.	0	3
O=C(Nc1ccc2c(c1)CCC2)c1c(F)cccc1Cl	3	0	.	17	2	10
O=C(CNS(=O)(=O)c1ccc(F)cc1)Nc1ccccc1	2	-1	3	1	0	-2
CCCN1C(=O)C(NC(=O)c2ccncc2)(C(F)(F)F)C2=C1CC(C)(C)CC2=O (stereo unspecified)	4	0.9*	-1	.	0	2
Cn1c(NCCc2ccncc2)nc2cc(-c3ccccc3)sc2c1=O	-1	-1	56*	-1	0	1
COc1cnn(-c2ccc(C)cc2)c(=O)c1Br	2	-1	.	-2	1	6
CN1CCSc2ccc(C(=O)NCc3ccccc3)cc21	-1	-1	27	5	0	5
COc1ccc(NC(=O)Nc2ccc3c(c2)CC(=O)N([C@@H](C)CO)C[C@@H](C)[C@H](CN(C)Cc2ccncc2)O3)cc1	.	.	0	.	.	.
Cc1noc(C)c1NC(=O)N[C@H]1CC[C@H](CC(=O)N2CCN(C)CC2)O[C@@H]1CO	.	.	0	.	.	.
O=C(Nc1nnc(-c2cccs2)s1)C1CC1	0	0	25	8	2	2
O=C(Nc1ccccc1)C1=C[C@H](c2ccccc2)C[C@H](OCCCCO)O1	5.7*	0	51*	33*	2	9
CC(=O)c1cccc(OCc2cc(C(=O)N(C)Cc3ccc(C)o3)no2)c1	1	-1	38	15	0	3
CCN1C(=S)SC(=O)C1=C1C=C(C)N(Cc2ccco2)C(C)=C1	6.5*	0	72*	19	2	12*
COc1ccc(-c2noc(-c3ccc(Cl)cc3[N+](=O)[O-])n2)cc1OC	5.7*	-1	.	21	1	7
Cc1ccc(OCCOc2ccc(Cl)cc2Cl)c(Br)n1	0	-1	.	.	.	12*
CCN(CC)c1ccc(/C=C/c2ccc3ccc(OC)cc3[n+]2CC)cc1	-5	-2	-66	-12	-2	-10
CN(C)CCCNC(=O)C[C@@H]1CC[C@@H]2[C@H](COC[C@H](O)CN2S(=O)(=O)c2ccc(Cl)cc2)O1	.	.	4	.	.	.
C[C@H]1CN([C@@H](C)CO)S(=O)(=O)c2ccc(-c3cccnc3)cc2O[C@@H]1CN(C)C(=O)C1CCCCC1	.	.	0	.	.	.
COc1ccc(-c2ccc(C(=O)NCc3ccccc3)c3occc23)c(C)c1	-2	-2	50*	10	0	0
Clc1ccc(-c2nc3c4ccccc4ccn3c2Cc2cccc(Cl)c2)cc1	5.9*	1	.	-2	1	7
C[C@H]1CN([C@@H](C)CO)C(=O)c2cc(C#CC3(O)CCCC3)cnc2O[C@@H]1CN(C)C(=O)C1CCC1	.	.	5	.	.	.
CC(=O)/C=C(/C)NC(Cc1c[nH]c2ccccc12)C(=O)O (stereo unspecified)	2	0	-4	-1	1	3
SMILES	hcDAF12 agonist	ssDAF12 agonist	esBAF inh	Wnt act	DAX1 StAR inh	hgDAF12 agonist
COc1cccc(NC(=O)c2ccnc(N3CCC(C(=O)NCc4ccccc4OC)CC3)c2)c1	2	-1	73*	11	0	3
O=C(/C=C/c1ccc2c(c1)OCO2)Nc1nc2ccc(F)cc2s1	3	1	56*	34*	2	7
COc1cccc(NC(=O)c2ccco2)c1	1	0	60*	.	1	3
COc1ccc(-c2noc(C3CCCN(C(=O)c4cccc(F)c4)C3)n2)cc1 (stereo unspecified)	-4	-1	7	-2	0	-1
CCCn1nc2cc(C(=O)NCCc3ccc(C)cc3)ccc2c1OCC	-1	-1	-2	-1	-1	1
O=C(Cc1ccccc1)Nc1nc(-c2cccs2)cs1	5	-1	65*	0	0	3
COCC(C)NC(=O)c1cc(-c2cccc(OC)c2)on1 (stereo unspecified)	1	-1	.	0	3	5
CC(=O)N1CCN(c2ccc(NC(=O)c3cccc(F)c3)cc2)CC1	2	-1	54*	19	3	10
Cc1sc2nc(-c3cccnc3)nc(Cl)c2c1-c1ccccc1	-4	-1	58*	4	0	3
COc1cc(/C=C/C(=O)C2C(=O)C=C(C)OC2=O)cc(OC)c1O (stereo unspecified)	3	0	.	.	0	-2
COc1ccc(NC2=Nc3cccc4cccc2c34)cc1OC	-3	-1	18	17	-1	-1
Cc1ccc(COn2c(-c3ccc(Cl)cc3)nc3ccc([N+](=O)[O-])cc32)cc1	2	1.1*	54*	42*	3	10
Cc1cc(NC(=O)CSc2nc3cc(Cl)ccc3s2)no1	2	-1	-8	-11	1	3
COc1ccc(-c2coc3cc(OC(C)=O)ccc3c2=S)cc1	2	1	66*	-3	2	11*
CNC(=O)C[C@@H]1CC[C@H]2[C@H](COc3ccc(NC(=O)c4cnccn4)cc3C(=O)N2C)O1	.	.	6	.	.	.
CC(C)NC(=O)Nc1cccc2c1O[C@@H](CN(C)C(=O)Nc1cccc3ccccc13)[C@@H](C)CN([C@@H](C)CO)C2=O	.	.	-1	.	.	.
Cc1ccc(NC(=O)COc2ccccc2C(=O)Nc2ccccc2)cc1Cl	1	-1	.	-4	0	-2
O=C(NCCNC(=O)c1ccccc1)c1ccccc1	-1	-1	.	-4	0	1
O=C(N/N=C\CCc1ccccc1)c1ccco1	3	0	-6	.	2	13*
Clc1ccc(-c2cc(COc3ccccc3)on2)cc1	2	-1	51*	9	2	7
CCCC(=O)Nc1ccc2c(c1)C(=O)N(C)C[C@@H](OC)[C@@H](C)CN(Cc1cccc(F)c1)[C@H](C)CO2	.	.	0	.	.	.
O=C(Nc1nc(-c2ccc(F)cc2)cs1)C1CCCO1 (stereo unspecified)	-1	0	.	45*	0	7
Cc1noc(C)c1NC(=O)N(C)C[C@H]1OCCCC[C@@H](C)Oc2ccc(N(C)C)cc2C(=O)N([C@@H](C)CO)C[C@H]1C	.	.	-2	.	.	.
O=C1C(=O)N(CCN2CCOCC2)C(c2ccccc2)/C1=C(\O)c1ccc2c(c1)OCCO2 (stereo unspecified)	1	-1	7	1	4.0*	-2
COc1cc(OC)cc(C(=O)NC(=S)N2CCCCC2c2cccnc2)c1 (stereo unspecified)	0	-1	11	3	1	-2
